# FECH block = human FECH heme synthesis enzyme inhibition; P22830; purified FECH, Ni-mesoporphyrin absorbance 550 nm; calls only at 10 µM (by protocol); hit rate 3.3% among 20,000; AID 1671448;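 active = enzyme reaction rate more than 3 SD below the solvent-only control wells on the same plate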;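 also: lower slope than DMSO wells means FECH inhibition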
# Target sequence (P22830 whole entry, looked up): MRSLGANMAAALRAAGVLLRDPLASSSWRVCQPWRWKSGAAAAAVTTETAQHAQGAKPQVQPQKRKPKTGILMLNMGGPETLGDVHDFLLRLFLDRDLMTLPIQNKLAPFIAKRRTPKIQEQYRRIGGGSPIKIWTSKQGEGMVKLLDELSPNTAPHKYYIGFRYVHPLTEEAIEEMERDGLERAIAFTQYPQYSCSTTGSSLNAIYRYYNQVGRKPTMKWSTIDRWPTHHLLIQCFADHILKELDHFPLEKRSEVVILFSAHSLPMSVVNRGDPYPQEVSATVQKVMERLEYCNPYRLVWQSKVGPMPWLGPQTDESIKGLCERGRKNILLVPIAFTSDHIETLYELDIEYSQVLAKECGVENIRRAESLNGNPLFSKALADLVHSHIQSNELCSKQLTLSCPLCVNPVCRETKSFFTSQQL
# Calls only; - = inactive; + = active, no number. This excerpt belongs to a sample that is enriched for hits.
SMILES,FECH block
Cc1ccc(OCC(=O)Nc2cccc(OCc3cc(=O)n4ccc(C)cc4n3)c2)cc1,-
CCc1nc(OCC(=O)NCc2ccccn2)c2c(-c3ccc(F)cc3)noc2n1,-
CC(C)CCNC(=O)c1[nH]cnc1C(=O)NC(c1ccccc1)c1ccccc1,-
O=C(CN1C(=O)c2ccccc2S1(=O)=O)NCc1ccc2c(c1)OCO2,-
Cc1cccc(CN2CCCN(CC(=O)Nc3cc(C)ccc3C)S2(=O)=O)c1,-
CCc1c(C)nc2ncnn2c1Sc1ccc(NC(=O)c2ccccc2OC)cc1,+
CCC(Oc1ccccc1)C(=O)Nc1ccc(C)c(OCc2cc(=O)n3cccc(C)c3n2)c1 (stereo not given),-
O=C1CN(Cc2ccc(F)cc2)S(=O)(=O)c2ccccc2N1Cc1ccc(Cl)cc1,-
Cc1cc(N2CCCC2)nc(Nc2ccc(NC(=O)c3ccccc3C(F)(F)F)cc2)n1,-
CCN(CC)S(=O)(=O)N1CCC(C(=O)Nc2cccc(CCc3nc4ccccc4n3C)c2)CC1,+
CC(C)c1cc(=O)n2[nH]c(CNc3ccc(Br)cc3)nc2n1,+
COCCNC(=O)CN1c2ccc(Br)cc2-c2ccccc2S1(=O)=O,+
CCCc1c(C)nc2ncnn2c1Sc1ccc(NS(=O)(=O)c2cccc(Cl)c2)cc1,-
Cc1ccn2c(=O)cc(COc3cccc(NC(=O)COc4ccccc4Cl)c3)nc2c1,-
C=CCN(Cc1nc(-c2ccccc2)no1)Cc1nc(C)ccc1O,-
O=S(=O)(NCc1nc2cccnc2n1Cc1ccccc1)c1cccc2nsnc12,-
Cc1cc(C)n2nc(CN(C(=O)c3ccc(F)cc3)c3ccccc3)nc2n1,-
Cc1ccn2c(=O)cc(COc3cccc(NC(=O)c4ccccc4C)c3)nc2c1,-
CCC(C)(C)NS(=O)(=O)c1ccc2c(c1)CCN2C(=O)CCC(=O)N1CCOCC1,-
CN(CCNC(=O)CC1CCN(S(=O)(=O)c2ccccc2)CC1)Cc1ccccc1,-
COc1ccc(-c2ccc3nc(CO)[nH]c3c2)cc1Cl,-
CCOc1ccccc1C(=O)Nc1ccccc1Sc1c(CC)c(C)nc2ncnn12,-
COc1cc(OC)c(NC(=O)NCCc2nc3cccnc3n2Cc2ccc(C)cc2)cc1Cl,-
O=C(CN1c2ccc(Br)cc2-c2ccccc2S1(=O)=O)NCCN1CCOCC1,-
CCc1c(C)nc2ncnn2c1Sc1ccc(NC(C)=O)cc1,-
SMILES,FECH block
NS(=O)(=O)c1ccc(NC(=O)c2cc(-c3ccccc3)on2)cc1,-
Cc1cccc(CN2CCCN(CC(=O)Nc3ccccc3)S2(=O)=O)c1,-
Cc1cc(C(=O)N(C)CCCOc2c(C)cccc2C)c(=O)[nH]c1C,-
Cc1cccc(OCC(=O)Nc2cccc(OCc3cc(=O)n4ccc(C)cc4n3)c2)c1,-
Cc1cccc(CN2CCN(CC(=O)Nc3c(C)cccc3C)S2(=O)=O)c1,-
COc1ccc(CNc2nc3nc(CNc4ccccc4)cc(=O)n3[nH]2)cc1,-
CCCn1cnc2nc(CSc3ccccc3NC(=O)c3cccc(Br)c3)cc(=O)n21,+
Cc1cccc(N(Cc2nc3nc(C)cc(C)n3n2)C(=O)c2ccco2)c1,-
Cc1ccc(NCc2cc(=O)n3[nH]c(NCc4ccc(F)cc4)nc3n2)cc1C,-
CCc1ccc(NCc2cc(=O)n3[nH]c(NCc4ccc(Cl)cc4)nc3n2)cc1,-
Cc1ccc(CNC(=O)c2[nH]cnc2C(=O)NCCC(C)C)o1,-
COc1cccc(NS(=O)(=O)c2cc(N3C(=O)CCS3(=O)=O)ccc2OC)c1,-
CC1=NN(CC(=O)NCCn2ncc3ccccc3c2=O)CC1,-
COC(=O)CC1=CC(=O)N(CC(=O)NCc2ccccc2Cl)c2ccccc2N1,-
Cc1nc2ncnn2c(Sc2ccc(NC(=O)Nc3cccc(F)c3)cc2)c1C,-
Cc1cccc(-c2nc3nc(CN4CCCCC4C)cc(=O)n3[nH]2)c1 (stereo not given),+
Cc1ccc(-c2nc(CSc3nc(C)c(C)c(=O)[nH]3)c(C)o2)cc1,-
CCCCN(Cc1nc2nc(C)cc(C)n2n1)C(=O)c1ccc(C)cc1,-
CCc1cc(CN(C)C2CCN(C(=O)c3ccccn3)CC2)on1,-
CCCNC(=O)c1[nH]cnc1C(=O)NC1CCc2ccccc21 (stereo not given),-
Cc1ccc(OCC(=O)Nc2cc(C)nn2-c2ncnc3c2cnn3-c2cccc(Cl)c2)cc1,-
COc1ccc(C2C=C(c3ccc(Cl)cc3)Nc3nc(N4C(=O)CCC4=O)nn32)cc1 (stereo not given),-
Cc1ccc(OCC(=O)Nc2cccc(OCc3cc(=O)n4cc(Cl)ccc4n3)c2)cc1C,-
CCOCCN1CCC=C(CN2CCCC(NC(C)=O)C2)C1 (stereo not given),-
COc1ccc(OCc2nc(C(=O)N3CC4(C)CN(C)CC(C)(C3)C4)co2)cc1,+
SMILES,FECH block
O=C(Nc1nc2n(n1)C(c1ccccc1)C=C(c1ccc(Cl)cc1)N2)c1ccccc1 (stereo not given),-
CC1(C)Cc2cc(C3CC(=O)NCc4nc5ccccn5c43)ccc2O1 (stereo not given),-
NC(=O)[C@H](Cc1ccccc1)N1Cc2ncccc2C1=O,+
O=C(CN1c2ccc(Br)cc2-c2ccccc2S1(=O)=O)NCCC1=CCCCC1,+
Cc1ccc(C(C(=O)NCc2ccc(-c3noc(C)n3)cc2)N(C)C)cc1 (stereo not given),-
CC(C)OCCCNC(=O)C(=O)NCc1n[nH]c(=O)c2ccccc12,-
CCN(C/C=C/c1ccccc1)C(=O)c1cnc2ccccn2c1=O,-
Cc1cc(C)n2nc(CN(C(=O)Cc3ccccc3)c3ccc(F)cc3)nc2n1,-
CC(=O)c1cc(CC(=O)NCc2ccc(C)s2)cs1,-
CCC1=C(c2ccc(OC)cc2)S(=O)(=O)N(CC(=O)NCc2cccc(Br)c2)C1=O,-
CCCCc1cn(C2CCN(C(=O)C3CC(=O)N(C(C)(C)C)C3)CC2)nn1 (stereo not given),-
COC(=O)CNC(=O)NCCn1c(-c2ccccc2)nc2cccnc21,+
COc1cccc(Nc2nc(N3CCN(c4ccc(F)cc4)CC3)nc3c2cnn3-c2ccccc2)c1,-
NC(=O)c1cccc(CC2CCN(C(=O)c3cnc4ccccn34)C2)c1 (stereo not given),-
Cc1nn2cc(CNC(=O)COc3c(C)ccc(C)c3C)nc2s1,-
Cc1ccc(OCC(=O)Nc2ccc(C)c(OCc3cc(=O)n4cccc(C)c4n3)c2)cc1C,+
CCc1ccc(C2=C(C)C(=O)N(CC(=O)Nc3ccc(C)c(F)c3)S2(=O)=O)cc1,-
O=C(c1cccs1)N1CC[C@@H](c2ccc3ccccc3c2)[C@H](O)C1,+
CCc1noc(CN(CC)C(=O)C(C)n2cnc3ccccc32)n1 (stereo not given),+
Cn1nccc1C(=O)N1CCC(N2CCCC(C(=O)NC3CC3)C2)CC1 (stereo not given),-
Cc1c(CN2CCCC(Cn3ccnc3)C2)[nH]c2c(Cl)cccc12 (stereo not given),-
O=C(C1CCCN(C2CCN(c3ccc(Cl)cn3)CC2)C1)N1CCCC1 (stereo not given),-
Cc1ccccc1-c1nc2nc(CNc3cccc(Cl)c3C)cc(=O)n2[nH]1,-
COc1cc(OC)cc(C(=O)Nc2ccc(Nc3nc(C)cc(N4CCCC4)n3)cc2)c1,-
Cc1ccc(-c2nn(C(C)C(=O)Nc3cccc(F)c3)c(=O)c3c2CCCC3)cc1S(N)(=O)=O (stereo not given),-
CN(CCCNC(=O)C1CCCN1c1nnc(N2CCCC2=O)s1)C1CCCCC1 (stereo not given),-
Cc1nc2c(c(N(C)C)n1)CCN(C(=O)[C@@H]1C[C@@H](O)CN1)C2,-
CC(=O)Nc1nc2n(n1)C(c1c(F)cccc1Cl)C=C(c1ccc(Cl)cc1)N2 (stereo not given),-
COc1cc(C(=O)Nc2ccccc2Sc2c(C)c(C)nc3ncnn23)cc(OC)c1OC,-
Cc1nc(CNC(=O)c2ccccc2-n2cncn2)nc2c1CCCC2,-

# Screening data (PubChem BioAssay)
